Biological target: C1orf115
Assay: pooled miR-30 sensor sort-seq; sequence = guide strand
Details: shRNA
Further: reference of the scale not given here.

Sequence | sensor-assay potency score (higher = more potent)
TTCCTCCGGTACCTCTTCCTGG | -1.14
TTGCAGGCCGATGACCACGTAG | -1.3
TTGAGGAATAAACAGCTCCTTA | -1.12
TTTTCTCTTCCAAATATGCTGT | -0.444
TTCTGCTGCACACCCACACTGC | -0.976

Biological target: C1orf131
Assay: as above
Details: shRNA

Sequence | sensor-assay potency score (higher = more potent)
TTTTTCTTGAAAATATCTGTTT | -0.422
TTTAATGTAAACTACTAGCATT | -0.73
TTGTAATTCACATAACTCTTTT | -0.919
TTCTGTACCTCCAAAGTCGTAA | -0.764
TAAATTACTAGATTCTTGGTTC | 0.886
TATTTTCTTGATATCAACTGGG | 0.559
TTATGATCTTCTTCTGTTCTGT | -0.0808
TTCTTTATGATCTTCTTCTGTT | -0.273
TAACCCGTGATACCAAACCGGT | -1.37
TTGAATTTTCCAACCTGTCCAA | 0.318
TTTGGATTTCCTGTCCTCCTGT | 0.0328
TTTCTTGATATCAACTGGGCTC | -0.367

Biological target: C1orf168
Assay: as above
Details: shRNA

Sequence | sensor-assay potency score (higher = more potent)
TATCACTAGATTTTGTTCGGTG | 0.284
TTGACATGTAAACTGAAACTGA | -0.315
TTCTCTTGAACTGACAGTGAAG | -0.905
TAGAAGCAAACTAACCATCTGC | 0.515
TTTCACATTCTCTTGAACTGAC | 0.742
TATTAGAAGCAAACTAACCATC | -0.751
TTTCTGATTCTTCAGCACCGTT | -1.25
TAGACATTGAAAGATAACCTTT | -0.653
TTCTAGGAGAGAAACTTTCTGA | -0.177
TTGATGACAATAATCTCTTTGT | -0.247
TTTGTTTCCAGCTTTTTCCTGG | 0.241
TTTCTTGAAGAATTGCTGCAGT | 0.0759

Biological target: C1orf61
Assay: as above
Details: shRNA

Sequence | sensor-assay potency score (higher = more potent)
TTCTTTTTGGTCTCCCAACTTA | -0.917
TATAGATCTTGGTTAGACATGG | -0.143
TTGAGAGGTCCTGAGTGGCAGG | -0.741
TCGGGGACTTGAGAGGTCCTGA | -0.479
TCTATCGTCCACACGGAGGAAG | -0.948
AACCAGATGAAGTACATTCTTC | -0.97
TTCTTCTTTTTGGTCTCCCAAC | -1.55
TTGGTCTCCCAACTTAGCCATG | -1.74
TATAGCCATATAGATCTTGGTT | -1.16
TTGTGCTGCCTGGAGGACGAGG | -1.4
TTTGGTCTCCCAACTTAGCCAT | -0.53
